Measured values: PubChem BioAssay AID777 (Sanford-Burnham Center for Chemical Genomics, 2007)
The campaign covered roughly 96,000 compounds. About 19,000 (20%) were called active.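 Rule for the calls: active = blocking of liver enzyme CYP2C9 beyond about 50% at 5 µM (limit read from the data); inactive = the rest.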 Only a sample is shown. Residues, ends and D or L forms follow the SMILES beside them. *: point of attachment. Bz = O=C(c1ccccc1)*

biological target: Cytochrome P450 2C9 (Homo sapiens) (UniProt P11712); test: blockers of cytochrome P450 2C9 activity – biochemical, luminescence, ADME assay, primary screen (AID 777); conditions: CYP2C9 Supersomes, luciferin-H conversion, at 5 µM, hits give high values
Sequence (P11712 whole entry, looked up): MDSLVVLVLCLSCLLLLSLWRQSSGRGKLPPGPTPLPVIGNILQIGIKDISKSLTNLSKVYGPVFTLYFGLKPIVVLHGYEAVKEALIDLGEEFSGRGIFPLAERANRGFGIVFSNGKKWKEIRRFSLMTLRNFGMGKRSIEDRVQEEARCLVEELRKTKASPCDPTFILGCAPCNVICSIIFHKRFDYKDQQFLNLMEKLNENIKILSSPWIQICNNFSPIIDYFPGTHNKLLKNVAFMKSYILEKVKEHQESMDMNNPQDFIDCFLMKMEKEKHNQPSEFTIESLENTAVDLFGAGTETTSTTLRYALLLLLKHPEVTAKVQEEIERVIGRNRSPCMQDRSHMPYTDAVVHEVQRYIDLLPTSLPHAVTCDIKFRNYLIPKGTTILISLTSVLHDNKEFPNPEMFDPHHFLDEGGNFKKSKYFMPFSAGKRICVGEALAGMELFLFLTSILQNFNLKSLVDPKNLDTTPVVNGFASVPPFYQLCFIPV

| SMILES | inhibition |
| --- | --- |
| CCC(C)(C(=O)NC1CCCC1)N(C(=O)CNC(C)=O)c1ccc(C)cc1 (stereo not given) | 2.8% (inactive) |
| S=C1NC(c2ccccc2)=NCN1c1ccc(Br)cc1 | 19.4% (inactive) |
| CCn1c(Cc2ccccc2)nnc1SCC(=O)Nc1ccccc1 | 4% (inactive) |
| NC(=O)Cn1c(=O)oc2ccccc21 | -13.8% (inactive) |
| COc1ccc(NC(=O)c2cccc(NC(=O)c3ccco3)c2)c(OC)c1 | -50.5% (inactive) |
| O=C(Nc1ccncc1)c1c(F)cccc1F | 40.2% (inactive) |
| Cc1nc2ncnn2c(C)c1CCC(=O)N1CCN(C(=O)c2ccco2)CC1 | -8.6% (inactive) |
| Cc1ccc(NC(=O)C2CCCN(S(=O)(=O)c3c(C)noc3C)C2)c(C)c1 (stereo not given) | 8.4% (inactive) |
| O=C1c2cccnc2C(Nc2ccc(S(=O)(=O)N3CCCCCC3)cc2)N1Cc1ccccc1 (stereo not given) | 53.4% (active) |
| CCOc1ccc(CN2CCCN(C)CC2)cc1 | -7.8% (inactive) |
| COc1ccc(C2=Nc3cc(C)ccc3OC2)cc1 | 19.1% (inactive) |
| O=C(COc1ccc2c(C(F)(F)F)cc(=O)oc2c1)Nc1ccc2c(c1)OCCO2 | 22.6% (inactive) |
| Cc1ccc(Cn2ccc(NC(=O)C3C4CCC(C4)C3C(=O)O)n2)cc1 (stereo not given) | 13% (inactive) |
| N#Cc1cccc(NC(=O)CCC2CCCC2)c1 | 56.8% (active) |
| CCOCCN(C=O)c1cccc(OC)c1 | -20.4% (inactive) |
| COC(=O)CNS(=O)(=O)c1ccc(OC)cc1 | -0.5% (inactive) |
| O=C(/C=C/Nc1ccccc1)c1cnc(-c2ccccc2)s1 | 12.6% (inactive) |
| CCCCN=C(N)/C(C(=O)OCC)=C(\O)c1ccc(OC)cc1 | 20.5% (inactive) |
| COc1cccc(CN2C(=O)CCC2(C)C(=O)NC2CCCCCC2)c1 (stereo not given) | -58.7% (inactive) |
| Cc1[nH]c(=O)c(C(=O)/C=C/c2ccccc2)c2c1CCCC2 | -14.6% (inactive) |
| CCCn1c(C(Cc2ccccc2)NC(=O)COC)nc2ccccc21 (stereo not given) | 74.5% (active) |
| CNC(=O)CSc1nnc(CCc2ccccc2)n1-c1ccccc1 | -17.6% (inactive) |
| CCOC(=O)C1CCN(C(=O)C2CCN(S(=O)(=O)CC)CC2)CC1 | -14.3% (inactive) |
| CSc1nc(O)c(Cc2ccccc2)c(=O)[nH]1 | 7.9% (inactive) |

| SMILES | inhibition |
| --- | --- |
| CC1CCc2c(sc3nc4n(c(=O)c23)CCS4)C1 (stereo not given) | 28.1% (inactive) |
| O=C(O)c1cccnc1NC1CCCC1 | 4.1% (inactive) |
| O=C1c2ccccc2-c2ncnc3c(N4CCOCC4)cc(N4CCOCC4)c1c23 | 51.5% (active) |
| O=S(=O)(/N=C(/Nc1ccccn1)c1ccccc1)c1ccc(Cl)cc1 | 29% (inactive) |
| COc1ccc(OC)c(N=Cc2c(O)[nH]c3ccccc23)c1 | 15.1% (inactive) |
| COC(=O)c1ccc(OCC(=O)NC(C)(C)C)cc1 | 14.1% (inactive) |
| CC(=O)c1c(N)n(C)c(=O)n(C)c1=O | 21.6% (inactive) |
| N#Cc1ccc(OCCN2C(=O)NC3(CCSC3)C2=O)cc1 (stereo not given) | -24.2% (inactive) |
| O=C1C(C=NCC2CCCO2)=C(O)c2ccccc21 (stereo not given) | 3.5% (inactive) |
| Cc1ccc(-c2nn(C(C)(C)C)c3ncnc(N)c23)cc1 | 25.5% (inactive) |
| COc1ccccc1Cn1c(=S)[nH]c2cc(C(=O)N3CCN(C)CC3)ccc2c1=O | -2.6% (inactive) |
| CCCC(=O)Nc1ccc(Cl)c(NC(=O)c2ccc(Br)o2)c1 | 16.1% (inactive) |
| CCOc1ccc(NC(=O)CSc2nc3c(c(=O)n2-c2ccccc2OC)SCC3)cc1 | 40.8% (inactive) |
| CCOc1ncccc1C(=O)OCc1cn2cc(Cl)ccc2n1 | 45% (inactive) |
| O=C(Cn1nc(C(F)(F)F)c2c1CCC2)NCc1ccc(F)cc1 | -216% (inactive) |
| COc1ccccc1C(=O)Nc1ccc(NC(=O)c2ccco2)c(C)c1 | -177% (inactive) |
| COc1cccc(OC)c1C(=O)Nc1ccc(N2CCCCC2)cc1 | 10.6% (inactive) |
| Cc1cc([N+](=O)[O-])ccc1NCc1cccc([N+](=O)[O-])c1 | -1.6% (inactive) |
| CCn1c(SCC(=O)Nc2ccc3c(c2)OCCO3)nc2c(c1=O)SC(C)C2 (stereo not given) | 92.9% (active) |
| Cc1cc(C)cc(OCc2nnc(SCC(=O)OC3CCCCC3)o2)c1 | -1.3% (inactive) |
| O=C(NCc1ccccc1)[C@@H]1CSC2c3ccccc3C(=O)N21 (stereo not given in full) | 67.1% (active) |
| Cc1ccccc1CS(=O)(=O)CC1(O)CCN(C(=O)c2cccc(C(F)(F)F)c2)CC1 | 4.9% (inactive) |
| COc1cc(/C=N/O)cc(Br)c1OS(=O)(=O)c1ccc(C)cc1 | 67.9% (active) |
| CC1=CC(C)(C)NC(=S)N1c1ccccc1 | 13.8% (inactive) |

| SMILES | inhibition |
| --- | --- |
| COc1ccccc1-c1nc(C#N)c(N2CCC(C(N)=O)CC2)o1 | -9.8% (inactive) |
| CCOc1nc(NCCN2CCOCC2)nc(Nc2ccc(C)cc2)n1 | 13% (inactive) |
| Cc1[nH]c2ccccc2c1C(=O)CSCC(=O)O | -30.3% (inactive) |
| O=C(COC(=O)c1ccccc1NC(=O)c1ccco1)Nc1ccc2c(c1)OC(F)(F)O2 | 76.1% (active) |
| Cc1ncn(C23CC4CC(CC(O)(C4)C2)C3)n1 | 10.7% (inactive) |
| Cc1cccc(NC(=O)CSC(N)=O)c1C | 7.1% (inactive) |
| Cc1[nH]c2ccccc2c1C(=O)COC(=O)C(C)C | -5% (inactive) |
| CCOC(=O)C1CCN(C(=O)Nc2ccc(Cl)cc2)CC1 | 53.3% (active) |
| CCOc1cccc(-c2nn3c(-c4ccccn4)nnc3s2)c1 | 23.2% (inactive) |
| CSc1nc2ccccc2cc1/C=C(\C#N)c1ccc(Cl)cc1Cl | 7.6% (inactive) |
| CS(=O)(=O)c1ccc2nc(NC(=O)C3CCCCC3)sc2c1 | 7.3% (inactive) |
| CN(C)CCNC(=O)C(C(=O)c1ccccc1)n1ccccc1=O (stereo not given) | -3.6% (inactive) |
| CCn1c(Cc2cccs2)nnc1SCC(=O)c1ccc(C)cc1 | 78.7% (active) |
| CN1/C(=C\C=C2\N=C(c3ccc(F)cc3)OC2=O)C(C)(C)c2ccccc21 | 64.7% (active) |
| CCOC(=O)c1cc2occc2n1CC(=O)N1CCN(C(=O)c2ccco2)CC1 | 3.7% (inactive) |
| O=C(/C=C/Nc1ccccc1OC(F)(F)F)C(F)(F)F | 5.5% (inactive) |
| O=C(NC(Cc1ccccc1)C(=O)N1CCCC1C(=O)O)c1ccccc1 (stereo not drawn) (Bz-Phe-Pro-OH; configuration not given here) | -5.7% (inactive) |
| COc1ccc(C(=O)CN(C(=O)c2ccc(Cl)cc2)N2C(=O)c3ccccc3C2=O)cc1 | 49.5% (inactive) |
| CCCCC(=O)Nc1ccc2c(c1)OCCO2 | 60.5% (active) |
| CCOC(=O)N1CCN(C(=O)c2cc3c(-c4ccc(Cl)cc4)nn(C)c3s2)CC1 | 25.5% (inactive) |
| N#Cc1nc(COc2ccc(Cl)cc2)oc1N1CCCC1 | 39.8% (inactive) |
| CCC(CC)c1nnc(NS(=O)(=O)Cc2ccccc2)s1 | 34.3% (inactive) |
| COc1ccc([N+](=O)[O-])cc1C1NN=C(c2cccc3ccccc23)S1 (stereo not given) | -70.8% (inactive) |
| CC(C)Oc1ccc(CCc2n[nH]c(=S)n2Cc2ccccc2)cc1 | 16.2% (inactive) |

| SMILES | inhibition |
| --- | --- |
| Cn1c(=O)n(C)c(=O)n(CC(=O)N2CCCCC2)c1=O | -13.7% (inactive) |
| Cc1onc(-c2ccccc2Cl)c1C(=O)OCC(=O)c1ccccc1 | 65.8% (active) |
| CCCc1nc2ccccc2c(=O)n1NC(=O)c1c(O)c2ccccc2[nH]c1=O | 60.6% (active) |
| CC(C)CCn1c(CN(C)Cc2ccccc2)nc2c1c(=O)n(C)c(=O)n2C | 95.6% (active) |
| COc1ccc2[nH]c(=O)c(CN(CC3CCCO3)C(=O)Nc3ccccc3)cc2c1 (stereo not given) | 19.4% (inactive) |
| CN(C)CC(O)COc1ccc(C(C)(C)c2ccc(OCC(O)CN(C)C)cc2)cc1 (stereo not given) | -6.4% (inactive) |
| CC(CNc1ccc([N+](=O)[O-])cc1)NC(=O)c1ccccc1Br (stereo not given) | 70.7% (active) |
| CC(C)c1ccc(N2CCN(C(=O)c3ccccc3NC(=O)/C=C(\C(=O)O)c3ccccc3)CC2)cc1 | 18% (inactive) |
| CCc1nc2oc3ccccc3c(=O)c2c(=O)n1Cc1ccc(OC)cc1 | 6.4% (inactive) |
| CC(C)c1ccc(-c2nn[nH]n2)cc1 | 9.2% (inactive) |
| Nn1c(Cc2cccc3ccccc23)nnc1SCC(=O)N1CC(=O)Nc2ccccc21 | -64.6% (inactive) |
| COc1cccc(NC(=O)C2CCCN2C(=O)OCc2ccccc2)c1 (stereo not given) | 15.8% (inactive) |
| CC(=O)Nc1cccc(-c2cnc3ccccc3n2)c1 | 49.7% (inactive) |
| Cc1nc2c(c(=O)n1Cc1ccco1)c1nc3ccccc3nc1n2Cc1ccccc1 | 61.7% (active) |
| CC(=O)NC1CC2CCCC(C1)N2CC(=O)Nc1ccccc1 (stereo not given) | 50.7% (active) |
| O=S(=O)(c1cccc2nonc12)N1CCN(c2cccc(Cl)c2)CC1 | 12.3% (inactive) |
| CN1/C(=C\C(=O)c2oc3ccccc3c2N)C(C)(C)c2ccccc21 | 47.6% (inactive) |
| CCCCOC(=O)Cn1c(=O)n(CC(=O)OCCCC)c2cc(C)ccc21 | 60.8% (active) |
| COc1ccc(/C(O)=C2/C(=O)C(=O)N(CC3CCCO3)C2c2ccc(OC)c(OC)c2)cc1 (stereo not given) | 35.9% (inactive) |
| COc1ccc(OC)c(NC(=O)Cn2c(=O)oc3ccccc32)c1 | 26.9% (inactive) |
| N=c1ccn(CC(=O)NC(N)=O)c2ccccc12 | -0.4% (inactive) |
| CCC1(C)Cc2c(sc3nc(SC)nc(N)c23)CO1 (stereo not given) | 30.3% (inactive) |
| Brc1cnc(N2CCCC2)nc1N1CCCCC1 | -15.1% (inactive) |
